High-throughput results (PubChem)
MCL1-BIM inh: disrupts human MCL1 binding to BIM-BH3 peptide; Q07820; GST-MCL1 / FITC-Bim-BH3 fluorescence polarization; inhibition, % at 10.9 µM; 320,000 tested, 0.68% active;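 active = inhibition above the mean inhibition of all tested compounds plus 3 SD, set per campaign, cut at about 40% in these data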;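 also: 0% = DMSO wells and 100% = unlabeled Bim-BH3 peptide control; higher means more loss of mP so more displacement of Bim peptide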
Target sequence (Q07820 whole entry, looked up): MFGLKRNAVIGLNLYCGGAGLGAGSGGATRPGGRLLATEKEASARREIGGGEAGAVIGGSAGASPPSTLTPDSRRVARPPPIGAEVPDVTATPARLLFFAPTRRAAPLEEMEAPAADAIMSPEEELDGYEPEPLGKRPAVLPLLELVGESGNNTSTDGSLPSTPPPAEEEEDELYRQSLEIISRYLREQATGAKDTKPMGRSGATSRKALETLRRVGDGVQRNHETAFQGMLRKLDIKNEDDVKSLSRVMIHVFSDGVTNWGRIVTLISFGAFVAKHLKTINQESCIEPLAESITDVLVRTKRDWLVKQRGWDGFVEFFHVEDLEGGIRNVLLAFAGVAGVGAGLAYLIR
GLD-1 RNA inh: GLD-1-TGE RNA interaction inhibition (C. elegans). purified GLD-1 + fluorescein TGE RNA, fluorescence polarization. Q17339. inhibition, % at 5.96 µM. 320,000 tested, 0.44% active;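 active = percent inhibition above a per-plate cutoff, the plate mean of test compounds plus 3 SD, cut at about 30% in these data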;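 also: 0% = DMSO wells with GLD-1 and probe and 100% = wells lacking GLD-1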
Bcl-xL primary: inhibitors of human Bcl-xL. 320,000 tested, 0.7% active. Q07817. inhibition, % at 10.9 µM. GST-Bcl-xL / FITC-Bim BH3 peptide fluorescence polarization;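 active = inhibition above the mean of all tested compounds plus 3 SD, cutoff set per campaign, cut at about 30% in these data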;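 also: 0% = DMSO wells and 100% = unlabeled Bim-BH3 peptide competitor; inhibitors lower millipolarization by displacing the labeled peptide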
eLon inh: E. coli protease La inhibition; P0A9M0; purified E. coli Lon protease, fluorescence polarization; inhibition, % at 7.94 µM; 360,000 tested, 0.42% active; in the data active = inhibition above about 13%, passing the limit was not always enough;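 also: 0% = enzyme with probe and DMSO and 100% = no enzyme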
MEX-5 binding: C. elegans MEX-5 TCR-2 RNA binding activity. Q9XUB2. MEX-5/FITC-TCR2 RNA binding, fluorescence polarization; hits give low values. activity score (negative = inhibition of binding), % at 10 µM. 300,000 tested, 0.38% active. AID 1832;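 active = inhibition past about -25% in most replicates, and total fluorescence under double the plate's negative control median, limit read from the data; inconclusive = replicates evenly split on the limit, or fluorescence at least double controls; inactive = too little inhibition in most replicates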;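 also: 0% = DMSO and -100% = 5 µM competing unlabeled TCR2 RNA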
EBV gp42 inh: blocks Epstein-Barr virus glycoprotein 42 binding. Fluorescence polarization binding assay, mP read-out. 220,000 tested, 0.42% active. inhibition, % (tested at 21.74 µM). Q1HVG2; in the data active = inhibition above about 50%
BCLXL inh confirm: counter-screen for MCL1 inhibitors: confirmation of human Bcl-xL inhibitors; 1,700 tested, 54% active; inhibition, % at 10.9 µM; shares compounds with MCL1-BIM inh; GST-Bcl-xL / FITC-Bim BH3 peptide FP binding;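 active = inhibition above a cutoff equal to the mean inhibition of all tested compounds plus 3 SD, cut at about 30% in these data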;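 also: 0% = DMSO wells and 100% = unlabeled Bim BH3 control peptide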
MCL1 BIM confirm: confirmation of human MCL1 and BIM-BH3 interaction inhibitors; shares compounds with MCL1-BIM inh; GST-MCL1 / FITC-Bim-BH3 fluorescence polarization; inhibition, % at 10.9 µM; 1,700 tested, 61% active;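 active = inhibition above the average of all tested compounds plus 3 SD, cut at about 40% in these data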;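 also: 0% = DMSO wells and 100% = unlabeled Bim-BH3 control peptide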
GLD1 RNA confirm: GLD-1 TGE RNA interaction inhibition, confirmation; inhibition, % at 5.96 µM; GLD-1/FL-TGE RNA fluorescence polarization, biochemical; shares compounds with GLD-1 RNA inh; 550 tested, 10% active;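 active = average inhibition across triplicates above the hit cutoff set in the primary screen, cut at about 32% in these data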;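 also: 0% = GLD-1 with RNA probe and DMSO and 100% = wells lacking GLD-1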
E coli Lon conf: confirmation of E. coli Lon protease inhibitors | shares compounds with eLon inh | purified E. coli Lon, fluorescence polarization | inhibition, % at 7.94 µM | 1,400 tested, 31% active | AID 602230; in the data active = inhibition above about 16%;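 also: 0% = enzyme with probe and DMSO and 100% = no enzyme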
Numbers without * were called inactive. Rows were chosen to be rich in hits. Some 1.5% of all compounds tested hit in one or more screens of this group.

CCOC(=O)c1c(-c2ccc(OC)cc2)oc2c1C(OC(C)=O)CCC2 (stereo unspecified) was read as eLon inh 3.
Screening C=CCN1C(=O)C2(OCCCO2)c2ccccc21 returned MCL1-BIM inh -2, GLD-1 RNA inh 1, Bcl-xL primary 3, eLon inh 2 and MEX-5 binding 1.
`CCC1(c2ccccc2)NC(=O)N(CC(=O)Nc2ccc(OC)nc2)C1=O` (stereo unspecified) gave MCL1-BIM inh active, GLD-1 RNA inh 124*, Bcl-xL primary 167*, eLon inh 112*, MEX-5 binding inconclusive, BCLXL inh confirm 168*, MCL1 BIM confirm active and E coli Lon conf 105*.
For N#Cc1ccc2ccn(CC(=O)NC3CCCCCC3)c2c1 the results were MCL1-BIM inh -5, GLD-1 RNA inh 6, Bcl-xL primary -1, eLon inh -3, MEX-5 binding -3 and EBV gp42 inh -10.
`CCOC(=O)/C(C#N)=C\c1cc(C)n(-c2ccccc2)c1C` gave MCL1-BIM inh -5, GLD-1 RNA inh 4, Bcl-xL primary -1, eLon inh -2, MEX-5 binding -5 and EBV gp42 inh -7.
For CC1(C)Cc2cccc(OCC(=O)NCCc3ccc(S(N)(=O)=O)cc3)c2O1 the results were MCL1-BIM inh 195*, GLD-1 RNA inh 21, Bcl-xL primary 35*, eLon inh -20, BCLXL inh confirm -3 and MCL1 BIM confirm -6.
`CC1(C)CC(=O)C2=C(C1)OC(N)=C(C#N)C2c1cc2c(cc1[N+](=O)[O-])OCO2` (stereo unspecified) gave MCL1-BIM inh active, GLD-1 RNA inh 141*, Bcl-xL primary 186*, eLon inh 104*, MEX-5 binding -56*, EBV gp42 inh 94*, BCLXL inh confirm 108*, MCL1 BIM confirm 132* and E coli Lon conf 80*.
Screening CC1(C)CC(=O)C2=C(C1)OC(N)=C(C#N)[C@@H]2c1ccccc1[N+](=O)[O-] returned MCL1-BIM inh 194*, GLD-1 RNA inh 113*, Bcl-xL primary 163*, eLon inh 53*, MEX-5 binding -68*, EBV gp42 inh 54*, BCLXL inh confirm 36*, MCL1 BIM confirm 46* and E coli Lon conf 5.
`N#CCCN(CCC#N)C(=O)C1c2ccccc2Oc2ccccc21` gave MCL1-BIM inh active, GLD-1 RNA inh active, Bcl-xL primary active, eLon inh active, MEX-5 binding inconclusive, BCLXL inh confirm 28, MCL1 BIM confirm 29 and E coli Lon conf 7.
COCC(=O)NCc1ccc2c(c1)cc(C)n2C was read as MCL1-BIM inh 33, GLD-1 RNA inh 36*, Bcl-xL primary 30, eLon inh 11, MEX-5 binding -1, EBV gp42 inh 15 and GLD1 RNA confirm 14.
Screening CCCCCCc1ccc(N2C[C@H](CCCCC)[C@@H](CC(=O)NCc3ccccc3)C2=O)cc1 returned MCL1-BIM inh 1, GLD-1 RNA inh 4, Bcl-xL primary 0, eLon inh -5 and MEX-5 binding 3.
Nc1ccc(C(=O)N/N=C/c2sc(N3CCOCC3)nc2-c2ccccc2)cc1 was read as MCL1-BIM inh 0, GLD-1 RNA inh 8, Bcl-xL primary 6, eLon inh -7, MEX-5 binding 1 and EBV gp42 inh -19.
